# Reference: PubChem BioAssay
# Inconclusive results are not listed. The source made the active and inactive calls.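 Rule for the calls, unless noted: active = percent response above a set limit, the screen-wide mean plus 3 SD (cut at about 130% in these data); inactive = the rest.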
# What was measured:
# [1] = rapamycin-like changes in RPL19A-GFP expression – cell-based, S. cerevisiae, multiplex flow cytometry, primary screen (AID 1862; in the data active = percent of DMSO control GFP below about 86%;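 note: lower values mimic rapamycin by blocking the RPL19A rise seen in DMSO cells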); conditions: S. cerevisiae RPL19A-GFP strain, flow cytometry fluorescence, 3 h; at 10 µM; stronger effect = lower value
# [2] = TOR pathway GLN3 branch reporter MEP2-GFP changes – S. cerevisiae, multiplex flow cytometry, primary screen (AID 1867;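 active = GFP response, as percent of the DMSO control, above the screen-wide mean plus 3 SD, about 139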;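 note: median GFP channel fluorescence of barcode-gated MEP2-GFP cells measured by flow cytometry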); conditions: S. cerevisiae MEP2-GFP strain, 3 h, at 10 µM, stronger effect = higher value, 100% means same as DMSO wells
# [3] = TOR pathway RTG branch CIT2 reporter changes – S. cerevisiae, GFP fusion, multiplex flow cytometry, primary screen (AID 1870);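 note: barcoded CIT2-GFP strain pooled with four other GFP strains with rapamycin as positive control; median GFP fluorescence per well over plate mean of DMSO wells so 100% = DMSO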; conditions: S. cerevisiae CIT2-GFP expression, 3 h, at 10 µM, stronger effect = higher value
# [4] = TOR pathway LAP4-GFP level changes – S. cerevisiae, multiplex flow cytometry, primary screen (AID 1873;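 active = GFP signal, as percent of the solvent control, above the screen mean plus 3 SD, about 149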); conditions: S. cerevisiae LAP4-GFP expression, 3 h, at 10 µM, stronger effect = higher value
# [5] = yeast AGP1-GFP level changes, GLN3 branch – cell-based, multiplex flow cytometry, S. cerevisiae, primary screen (AID 1887;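 active = GFP signal above the screen-wide mean plus 3 SD, that is over about 124.5% of the solvent control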;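 note: AGP1-GFP fusion strain of S. cerevisiae within a five-strain barcoded multiplex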); conditions: 3 h, at 10 µM, stronger effect = higher value
# [6] = reduced mouse 2C T cell binding to pMHC/ICAM-1 vesicles – MLPCN validation set, flow cytometry, LFA-1/ICAM-1 modulator project, pilot screen (AID 2523;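 active = response below a set limit, under 55% cells CD8-positive and vesicle-bound, and CD8 cells' 90th-percentile brightness under 279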;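 for vesicle binding response: mean PE anti-B7-1 fluorescence of CD8+ cells relative to row control; 100% = QL9-loaded vesicles with DMSO vehicle in the same plate row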); conditions: 2C mouse CD8+ T cells, at 7 µM, stronger effect = lower value; double positive events: measured here: CD8+/vesicle+ event percentage
# [7] = biological target: Integrin beta-1 (Homo sapiens) + Integrin alpha-4 (Homo sapiens) (UniProt P13612+P05556); assay: alpha4beta1 integrin LIBS antibody binding reduction – U937 cells, HUTS-21 mAb, flow cytometry, validation set, VLA-4 allosteric modulator project, pilot screen (AID 2674;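 active = inhibition above 50%, about 3 SD of the validation set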;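 note: antibody binding induced by the VLA-4 ligand LDV present at three times its Kd; 0% = LDV ligand with antibody and no compound and 100% = antibody without LDV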); conditions: HUTS-21 LIBS mAb binding, at 6.7 µM, stronger effect = higher value, binding induced by LDV ligand
# Chain of Integrin beta-1 (Homo sapiens) + Integrin alpha-4 (Homo sapiens) (P05556 whole entry, looked up): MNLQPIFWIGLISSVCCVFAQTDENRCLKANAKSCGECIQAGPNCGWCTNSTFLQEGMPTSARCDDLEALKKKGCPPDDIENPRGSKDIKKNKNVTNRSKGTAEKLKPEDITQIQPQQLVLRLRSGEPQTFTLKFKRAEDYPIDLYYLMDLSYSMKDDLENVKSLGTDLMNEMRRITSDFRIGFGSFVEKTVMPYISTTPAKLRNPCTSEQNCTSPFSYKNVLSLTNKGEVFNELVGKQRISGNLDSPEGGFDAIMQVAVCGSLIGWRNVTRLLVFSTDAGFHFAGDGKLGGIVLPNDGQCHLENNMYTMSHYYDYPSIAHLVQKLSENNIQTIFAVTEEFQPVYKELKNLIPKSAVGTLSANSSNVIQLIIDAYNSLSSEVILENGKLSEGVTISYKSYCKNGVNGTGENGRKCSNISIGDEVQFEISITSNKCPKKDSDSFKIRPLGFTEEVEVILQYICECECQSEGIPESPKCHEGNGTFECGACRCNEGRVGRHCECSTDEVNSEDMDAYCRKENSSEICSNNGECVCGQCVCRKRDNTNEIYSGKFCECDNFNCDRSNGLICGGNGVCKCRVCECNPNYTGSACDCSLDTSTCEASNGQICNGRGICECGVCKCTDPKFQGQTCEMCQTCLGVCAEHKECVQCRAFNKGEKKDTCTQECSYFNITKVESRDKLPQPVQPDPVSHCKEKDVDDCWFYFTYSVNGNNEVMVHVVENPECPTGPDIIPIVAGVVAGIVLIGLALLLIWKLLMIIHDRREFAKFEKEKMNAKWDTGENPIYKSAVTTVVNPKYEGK
# Chain of Integrin beta-1 (Homo sapiens) + Integrin alpha-4 (Homo sapiens) (P13612 whole entry, looked up): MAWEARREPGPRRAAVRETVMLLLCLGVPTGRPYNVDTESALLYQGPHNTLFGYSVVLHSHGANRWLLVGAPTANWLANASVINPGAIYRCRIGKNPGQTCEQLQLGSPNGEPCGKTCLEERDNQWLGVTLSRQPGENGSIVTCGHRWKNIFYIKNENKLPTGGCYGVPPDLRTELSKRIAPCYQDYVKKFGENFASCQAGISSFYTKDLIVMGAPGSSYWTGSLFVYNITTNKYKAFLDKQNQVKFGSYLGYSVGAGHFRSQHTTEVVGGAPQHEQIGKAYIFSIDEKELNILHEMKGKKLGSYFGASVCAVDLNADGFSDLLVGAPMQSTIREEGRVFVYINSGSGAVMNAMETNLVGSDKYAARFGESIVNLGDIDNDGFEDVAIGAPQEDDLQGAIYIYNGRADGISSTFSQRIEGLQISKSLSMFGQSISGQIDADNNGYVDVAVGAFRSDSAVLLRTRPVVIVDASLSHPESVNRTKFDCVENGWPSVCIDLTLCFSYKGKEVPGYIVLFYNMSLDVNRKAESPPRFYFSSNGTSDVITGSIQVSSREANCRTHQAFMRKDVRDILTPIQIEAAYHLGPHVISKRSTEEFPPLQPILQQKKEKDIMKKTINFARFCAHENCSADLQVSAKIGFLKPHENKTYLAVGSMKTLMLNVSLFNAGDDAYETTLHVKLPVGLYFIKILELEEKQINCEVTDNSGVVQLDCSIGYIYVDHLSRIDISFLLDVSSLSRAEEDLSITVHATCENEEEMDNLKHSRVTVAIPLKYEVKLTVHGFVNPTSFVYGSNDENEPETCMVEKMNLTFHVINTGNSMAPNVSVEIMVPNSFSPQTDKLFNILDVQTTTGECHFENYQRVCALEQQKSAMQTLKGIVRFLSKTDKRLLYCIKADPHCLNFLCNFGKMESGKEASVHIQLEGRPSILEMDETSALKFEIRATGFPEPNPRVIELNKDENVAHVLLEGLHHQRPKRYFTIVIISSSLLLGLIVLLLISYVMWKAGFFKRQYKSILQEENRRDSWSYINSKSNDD
# [8] = calorie-restriction mimetic ROS inhibitors, yeast – validation compound set, pilot screen (AID 2706;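 active = superoxide response below 65% of plate, a cut near 3 SD across the whole screen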;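 note: yeast exposed to compound for one week at 30 degrees C before staining; 100% = mean of all compound wells on the same plate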); conditions: S. cerevisiae aging, superoxide DHE fluorescence; at 10 µM; stronger effect = lower value
# [9] = biological target: Beta-adrenergic receptor kinase 1 (Homo sapiens) (UniProt P25098); assay: GRK2 binders displacing RNA aptamer, biochemical, validation, human GRK2, bead flow cytometry (AID 488806;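 active = aptamer binding inhibition above 30%, about 3 SD of noise from non-fluorescent compounds; inactive = inhibition at or below 30%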); conditions: bead-bound GRK2, FAM-aptamer displacement, at 10 µM, stronger effect = higher value
# Chain of Beta-adrenergic receptor kinase 1 (Homo sapiens) (P25098 whole entry, looked up): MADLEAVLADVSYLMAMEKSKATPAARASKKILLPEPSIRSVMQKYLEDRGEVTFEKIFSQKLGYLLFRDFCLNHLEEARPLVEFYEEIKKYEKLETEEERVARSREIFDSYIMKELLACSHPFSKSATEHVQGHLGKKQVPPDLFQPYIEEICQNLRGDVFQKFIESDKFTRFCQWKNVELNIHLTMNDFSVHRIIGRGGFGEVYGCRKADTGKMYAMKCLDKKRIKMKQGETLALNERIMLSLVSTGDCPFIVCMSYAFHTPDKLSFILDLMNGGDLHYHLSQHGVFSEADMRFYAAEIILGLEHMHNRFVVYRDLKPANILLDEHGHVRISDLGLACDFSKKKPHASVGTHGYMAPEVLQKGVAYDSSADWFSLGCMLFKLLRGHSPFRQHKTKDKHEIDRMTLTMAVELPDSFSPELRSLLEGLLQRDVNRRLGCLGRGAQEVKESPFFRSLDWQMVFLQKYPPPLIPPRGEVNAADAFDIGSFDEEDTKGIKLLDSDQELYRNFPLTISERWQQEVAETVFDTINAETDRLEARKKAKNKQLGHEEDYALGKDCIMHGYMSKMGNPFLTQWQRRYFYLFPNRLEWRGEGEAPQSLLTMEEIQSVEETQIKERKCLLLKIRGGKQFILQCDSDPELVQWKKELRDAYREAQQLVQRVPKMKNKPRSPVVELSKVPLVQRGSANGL
# [10] = biological target: Beta-2 adrenergic receptor (Homo sapiens) (UniProt P07550); assay: agonist-induced loss of surface beta2AR – cell-based, FAP fluorogen, flow cytometry, validation set, pilot screen (AID 504459;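 active = percent response above 42, roughly 3 SD of non-fluorescent test compounds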;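 note: agonist-driven loss of surface beta2AR via internalization measured by FAP dye flow cytometry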); conditions: Am2.2-beta2AR cells, at 10 µM, stronger effect = higher value
# Chain of Beta-2 adrenergic receptor (Homo sapiens) (P07550 whole entry, looked up): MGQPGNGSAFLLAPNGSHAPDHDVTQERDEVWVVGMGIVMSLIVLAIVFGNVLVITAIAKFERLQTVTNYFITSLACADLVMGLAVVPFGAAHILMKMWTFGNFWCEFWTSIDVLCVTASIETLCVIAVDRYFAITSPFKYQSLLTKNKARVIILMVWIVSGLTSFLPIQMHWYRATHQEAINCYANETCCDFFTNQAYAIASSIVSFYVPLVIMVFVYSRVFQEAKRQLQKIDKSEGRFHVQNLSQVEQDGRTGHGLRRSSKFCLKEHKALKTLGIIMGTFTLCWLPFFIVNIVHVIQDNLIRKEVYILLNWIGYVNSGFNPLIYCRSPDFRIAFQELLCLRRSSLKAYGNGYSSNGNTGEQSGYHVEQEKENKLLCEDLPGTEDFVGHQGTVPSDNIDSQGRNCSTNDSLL
# [11] = biological target: AP-2 complex subunit beta (Homo sapiens) (UniProt P63010); assay: beta-arrestin/AP2 interaction blockers – biochemical, validation set, GST-AP2 beads, flow cytometry, pilot screen (AID 504541;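 active = inhibition above 54%, about 3 SD of non-fluorescent compounds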;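 note: AP2 carries R879A mutation and is captured from E. coli lysate; bead-bound FITC arrestin peptide fluorescence measuring arrestin peptide binding to AP2; 0% = DMSO wells and 100% = excess unlabeled arrestin peptide control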); conditions: FITC arrestin peptide, at 10 µM, stronger effect = higher value, AP2 beta2 appendage fragment, R879A mutant
# Chain of AP-2 complex subunit beta (Homo sapiens) (P63010 whole entry, looked up, the tested form may be a part, one chain of several): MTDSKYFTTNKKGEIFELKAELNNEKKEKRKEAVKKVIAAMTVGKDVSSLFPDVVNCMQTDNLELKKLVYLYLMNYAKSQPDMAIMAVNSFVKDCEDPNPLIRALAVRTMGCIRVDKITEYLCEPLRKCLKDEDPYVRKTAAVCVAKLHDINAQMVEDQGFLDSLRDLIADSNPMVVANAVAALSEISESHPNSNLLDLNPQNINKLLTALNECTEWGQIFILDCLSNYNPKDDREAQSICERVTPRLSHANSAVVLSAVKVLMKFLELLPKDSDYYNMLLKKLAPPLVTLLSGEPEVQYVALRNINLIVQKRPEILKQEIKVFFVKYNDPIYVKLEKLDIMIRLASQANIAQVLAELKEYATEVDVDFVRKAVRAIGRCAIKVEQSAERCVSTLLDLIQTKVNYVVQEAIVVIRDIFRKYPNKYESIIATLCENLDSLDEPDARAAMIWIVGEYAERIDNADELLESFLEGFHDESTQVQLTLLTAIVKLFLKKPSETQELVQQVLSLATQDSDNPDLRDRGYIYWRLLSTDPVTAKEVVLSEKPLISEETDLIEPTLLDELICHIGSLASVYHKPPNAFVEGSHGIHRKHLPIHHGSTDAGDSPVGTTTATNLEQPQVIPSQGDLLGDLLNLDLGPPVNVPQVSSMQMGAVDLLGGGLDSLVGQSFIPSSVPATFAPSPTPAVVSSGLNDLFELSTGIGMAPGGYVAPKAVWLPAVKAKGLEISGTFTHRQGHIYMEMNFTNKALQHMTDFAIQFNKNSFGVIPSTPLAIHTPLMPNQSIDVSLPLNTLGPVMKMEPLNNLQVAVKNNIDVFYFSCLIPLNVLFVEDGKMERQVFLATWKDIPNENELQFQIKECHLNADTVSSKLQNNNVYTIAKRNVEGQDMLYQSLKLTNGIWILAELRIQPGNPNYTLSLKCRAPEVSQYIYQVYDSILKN
# [12] = cytosolic pH regulators acting via V-ATPase – S. cerevisiae, pHLuorin, HTS validation (AID 504600; in the data active = response above about 15%;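 note: plate controls were DMSO for no effect and reference compound for full effect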); conditions: V-ATPase proton transport, at 10 µM, stronger effect = higher value
# [13] = system: anti-desmoglein-3 scFv antibody binding to human DSG3; assay: blockers of pathogenic pemphigus antibody–desmoglein-3 binding – biochemical, validation compound set, bead-based, flow cytometry, pilot screen (AID 588368;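 active = binding below the plate cutoff, the plate median minus 3 SD, with a reading above zero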;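 note: signal is the median channel fluorescence of bead-bound GFP antibody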); conditions: Protein G beads, DSG3-Fc, scFv-GFP binding, at 10 µM, stronger effect = lower value
# [14] = Nile Red efflux blockade in pump-expressing yeast – validation compound set, multiplex, phenotypic, pilot screen (AID 588506;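 active = efflux inhibition above 0.42, the validation set average plus 4 SD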;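 note: Nile Red retained in cells so higher fluorescence means more efflux inhibition; 0 = negative control wells and 1 = enniatin B 25 µM full block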); conditions: S. cerevisiae pump-expressing triplex, Nile Red efflux flow cytometry; at 10 µM; stronger effect = higher value; the pumps come from Candida albicans
# [15] = biological target: ATP-binding cassette sub-family B member 6 (Homo sapiens) (UniProt Q9NP58); assay: blockers of ABCB6-driven porphyrin uptake – K562-ABCB6 cells, flow cytometry, validation set, pilot screen (AID 588550;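 active = inhibition above the screen-wide mean plus 3 SD, about 51%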;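 note: 0% = DMSO wells and 100% = benzethonium chloride 70 µM positive control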); conditions: K562-ABCB6 porphyrin accumulation, 1 h, at 10 µM, stronger effect = higher value
# Chain of ATP-binding cassette sub-family B member 6 (Homo sapiens) (Q9NP58 whole entry, looked up): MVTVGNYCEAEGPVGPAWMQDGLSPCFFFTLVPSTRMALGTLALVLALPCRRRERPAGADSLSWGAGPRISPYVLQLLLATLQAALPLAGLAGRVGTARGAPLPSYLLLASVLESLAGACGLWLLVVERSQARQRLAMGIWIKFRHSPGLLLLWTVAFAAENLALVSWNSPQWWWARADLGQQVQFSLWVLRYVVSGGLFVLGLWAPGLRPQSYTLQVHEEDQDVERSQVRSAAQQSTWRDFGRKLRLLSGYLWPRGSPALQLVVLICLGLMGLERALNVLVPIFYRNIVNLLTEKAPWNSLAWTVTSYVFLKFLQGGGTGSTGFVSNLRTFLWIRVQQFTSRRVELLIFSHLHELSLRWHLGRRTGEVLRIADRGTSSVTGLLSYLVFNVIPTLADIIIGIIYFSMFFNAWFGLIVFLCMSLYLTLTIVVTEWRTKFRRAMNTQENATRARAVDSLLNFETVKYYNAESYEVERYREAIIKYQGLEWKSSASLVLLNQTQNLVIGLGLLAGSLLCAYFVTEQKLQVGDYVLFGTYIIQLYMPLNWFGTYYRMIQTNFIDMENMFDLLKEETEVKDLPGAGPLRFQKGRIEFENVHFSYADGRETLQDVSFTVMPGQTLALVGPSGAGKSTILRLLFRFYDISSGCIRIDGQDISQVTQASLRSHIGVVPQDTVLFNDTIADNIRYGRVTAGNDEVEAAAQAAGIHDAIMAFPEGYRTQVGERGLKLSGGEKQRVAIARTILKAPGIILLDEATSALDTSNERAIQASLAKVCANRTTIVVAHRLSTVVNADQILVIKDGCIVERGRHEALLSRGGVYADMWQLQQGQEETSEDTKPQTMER
# [16] = AML differentiation inducers, ER-HoxA9 marrow cells – cell-based, GFP/MAC1 double positive, flow cytometry, validation set, primary screen (AID 588685;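 active = differentiation response of at least 50%, scaled between solvent and reference control, from cells with both markers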;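 note: compound exposure lasts four days before antibody staining and flow analysis; 0% = DMSO wells and 100% = 5 µM fulvestrant positive control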); conditions: stronger effect = higher value, normalized: vehicle 0, fulvestrant 100
SMILES,percent of DMSO control GFP [1],GFP response vs DMSO [2],percent response of DMSO control [3],GFP response vs DMSO [4],"GFP response, % of DMSO [5]",double positive events [6],vesicle binding response [6],inhibition [7],superoxide response (% of plate) [8],aptamer binding inhibition [9],response [10],inhibition [11],response [12],binding (% of control) [13],efflux inhibition (fraction of control) [14],inhibition [15],differentiation response [16]
CCOc1ccc2oc(-c3ccccc3)c(C(=O)O)c2c1,97.8% (inactive),108% (inactive),100% (inactive),110% (inactive),105% (inactive),65.1%,204% (inactive),5.69% (inactive),102% (inactive),6% (inactive),-17.2% (inactive),7.05% (inactive),1.4% (inactive),101% (inactive),-0.04 (inactive),9% (inactive),1.91% (inactive)
O=C(O)CCCN1C(=O)NC2NC(=O)NC21 (stereo not drawn),103% (inactive),114% (inactive),101% (inactive),86.1% (inactive),97.5% (inactive),64.9%,914% (inactive),-1.49% (inactive),106% (inactive),3% (inactive),0.46% (inactive),35.1% (inactive),-1.41% (inactive),98.4% (inactive),-0.04 (inactive),25% (inactive),33.5% (inactive)
CS(=O)(=O)Nc1ccc([N+](=O)[O-])cc1Oc1ccccc1,95.5% (inactive),97.6% (inactive),96.4% (inactive),115% (inactive),115% (inactive),62.2%,188% (inactive),-8.78% (inactive),106% (inactive),3% (inactive),-35% (inactive),-2.11% (inactive),2.46% (inactive),106% (inactive),-0.09 (inactive),5% (inactive),-8.93% (inactive)
NC(N)=N/N=C/c1ccc(OS(=O)(=O)c2ccccc2)cc1,102% (inactive),101% (inactive),101% (inactive),90.4% (inactive),102% (inactive),61.3%,141% (inactive),17.7% (inactive),93.2% (inactive),-12% (inactive),13.2% (inactive),-0.93% (inactive),-4.93% (inactive),107% (inactive),-0.03 (inactive),11% (inactive),4.2% (inactive)
Cc1nc(-c2coc3c(CN(C)C)c(O)ccc3c2=O)cs1,92.6% (inactive),131% (inactive),104% (inactive),85.8% (inactive),88% (inactive),61.6%,143% (inactive),-26.5% (inactive),98.6% (inactive),6% (inactive),4.53% (inactive),2.27% (inactive),-0.21% (inactive),105% (inactive),-0.46 (inactive),11% (inactive),-1.64% (inactive)
Cc1ccc(/C=N/Nc2nc(C(C)(C)C)cs2)o1,103% (inactive),106% (inactive),95.8% (inactive),98.2% (inactive),97.8% (inactive),69.4%,302% (inactive),17.3% (inactive),80.8% (inactive),5% (inactive),4.35% (inactive),-1.54% (inactive),6.19% (inactive),102% (inactive),0.51 (active),114% (active),7.2% (inactive)
COc1cc(C2Nc3ccccc3C(=O)N2c2ccccc2)ccc1O (stereo not drawn),109% (inactive),108% (inactive),116% (inactive),93.3% (inactive),103% (inactive),62.9%,256% (inactive),3.7% (inactive),90% (inactive),0% (inactive),-10.2% (inactive),-6.11% (inactive),61.2% (active),99.7% (inactive),0.18 (inactive),3% (inactive),9.04% (inactive)
COCCCNc1nc2c([nH]1)c(=O)[nH]c(=O)n2C,104% (inactive),99.6% (inactive),105% (inactive),112% (inactive),114% (inactive),63.1%,156% (inactive),9.95% (inactive),94.3% (inactive),4% (inactive),-17.8% (inactive),13.3% (inactive),6.45% (inactive),98.5% (inactive),-0.17 (inactive),6% (inactive),-5.97% (inactive)
CCOc1ccc(C(NC(C)=O)c2ccc(OC)c(OC)c2)cc1 (stereo not drawn),99.8% (inactive),104% (inactive),99.3% (inactive),101% (inactive),100% (inactive),58.9%,28% (inactive),-20.4% (inactive),107% (inactive),5% (inactive),-0.66% (inactive),-21.1% (inactive),-0.46% (inactive),99.2% (inactive),-0.63 (inactive),8% (inactive),0% (inactive)
O=c1cc(CN2CCN(c3cccc(Cl)c3)CC2)c2cc(O)c(-c3ccccc3)cc2o1,93% (inactive),133% (inactive),102% (inactive),83.1% (inactive),92.8% (inactive),69.1%,265% (inactive),0.64% (inactive),113% (inactive),0% (inactive),6.6% (inactive),-0.51% (inactive),-1.13% (inactive),97.8% (inactive),-0.02 (inactive),11% (inactive),-12.3% (inactive)
CCc1cccc2c3c([nH]c12)C(CC)(CC(=O)O)OCC3 (stereo not drawn),103% (inactive),106% (inactive),100% (inactive),93.3% (inactive),100% (inactive),61.9%,36.2% (inactive),-4.6% (inactive),107% (inactive),1% (inactive),-0.16% (inactive),-11.4% (inactive),1.09% (inactive),86.9% (inactive),-0.26 (inactive),-5% (inactive),3.18% (inactive)
Cc1cccc(Oc2coc3cc(OC(=O)c4cncc(Br)c4)ccc3c2=O)c1,98% (inactive),111% (inactive),95.8% (inactive),126% (inactive),100% (inactive),64.8%,224% (inactive),-4.52% (inactive),78.9% (inactive),1% (inactive),9.93% (inactive),-11.9% (inactive),1.76% (inactive),99.1% (inactive),0.33 (inactive),103% (active),10.4% (inactive)
O=C(CCC(=O)c1cccs1)c1cccs1,99.5% (inactive),96.3% (inactive),107% (inactive),72.6% (inactive),86.5% (inactive),60.5%,125% (inactive),-4.52% (inactive),108% (inactive),3% (inactive),-4.9% (inactive),-11.3% (inactive),1.04% (inactive),91.5% (inactive),-0.1 (inactive),6% (inactive),-20% (inactive)
CCOc1ccc2ccccc2c1C(=O)N[C@@H]1C(=O)N2[C@@H]1SC(C)(C)[C@@H]2C(=O)O,101% (inactive),112% (inactive),93.1% (inactive),85.5% (inactive),97.5% (inactive),67.6%,994% (inactive),-3.57% (inactive),108% (inactive),2% (inactive),1.55% (inactive),17.1% (inactive),0.05% (inactive),95.5% (inactive),0.14 (inactive),8% (inactive),11% (inactive)
Cc1ncc(CN2CCC(CO)(CCc3ccccc3)CC2)s1,101% (inactive),111% (inactive),104% (inactive),102% (inactive),110% (inactive),62.3%,98.1% (inactive),6.95% (inactive),97.2% (inactive),2% (inactive),-0.43% (inactive),-1.19% (inactive),0.58% (inactive),107% (inactive),-0.07 (inactive),6% (inactive),-1.65% (inactive)
Cc1ccc(C2CC(c3cccs3)=NN2C(=O)c2ccco2)o1 (stereo not drawn),92.6% (inactive),87.6% (inactive),89.3% (inactive),82.8% (inactive),87% (inactive),62.2%,135% (inactive),2.93% (inactive),106% (inactive),-1% (inactive),-25.7% (inactive),-17.3% (inactive),-7.57% (inactive),107% (inactive),0.275 (inactive),-1% (inactive),1.28% (inactive)
O=C(O)CCSCCC(=O)O,99.2% (inactive),107% (inactive),94.2% (inactive),97.3% (inactive),102% (inactive),63.2%,5720% (inactive),8.88% (inactive),107% (inactive),1% (inactive),2.6% (inactive),10% (inactive),1.2% (inactive),94% (inactive),0.05 (inactive),7% (inactive),-9.53% (inactive)
CCn1cc(C(=O)O)c(=O)c2ccc(C)nc21,99.5% (inactive),98.7% (inactive),92.4% (inactive),93.7% (inactive),106% (inactive),55.9%,172% (inactive),-15.8% (inactive),99.5% (inactive),-1% (inactive),3.04% (inactive),-4.75% (inactive),-3.3% (inactive),108% (inactive),0.085 (inactive),-8% (inactive),-4.57% (inactive)
COc1ccc(C2NC(=O)c3ccccc3O2)c(OC)c1OC (stereo not drawn),105% (inactive),104% (inactive),111% (inactive),101% (inactive),104% (inactive),61.2%,200% (inactive),-7.72% (inactive),89.7% (inactive),5% (inactive),-12.7% (inactive),-2.37% (inactive),1.87% (inactive),95.5% (inactive),0.11 (inactive),0% (inactive),-1.71% (inactive)
